Test results as given in PubChem BioAssay AID602327 (NMMLSC, 2012).
Some of the results follow. A number with no mark means an inactive call. Activity calls are given as the source filed them. Rule as the data show it: active = inhibition above about 25%; inactive = the rest.

target: Lethal factor (Bacillus anthracis) (UniProt P15917); assay: Bacillus anthracis LF protease inhibitors, confirmation, biochemical, multiplex microsphere (AID 602327); conditions: multiplex microsphere protease cleavage assay; at 10 µM; active compounds read high
Sequence (P15917 whole entry, looked up): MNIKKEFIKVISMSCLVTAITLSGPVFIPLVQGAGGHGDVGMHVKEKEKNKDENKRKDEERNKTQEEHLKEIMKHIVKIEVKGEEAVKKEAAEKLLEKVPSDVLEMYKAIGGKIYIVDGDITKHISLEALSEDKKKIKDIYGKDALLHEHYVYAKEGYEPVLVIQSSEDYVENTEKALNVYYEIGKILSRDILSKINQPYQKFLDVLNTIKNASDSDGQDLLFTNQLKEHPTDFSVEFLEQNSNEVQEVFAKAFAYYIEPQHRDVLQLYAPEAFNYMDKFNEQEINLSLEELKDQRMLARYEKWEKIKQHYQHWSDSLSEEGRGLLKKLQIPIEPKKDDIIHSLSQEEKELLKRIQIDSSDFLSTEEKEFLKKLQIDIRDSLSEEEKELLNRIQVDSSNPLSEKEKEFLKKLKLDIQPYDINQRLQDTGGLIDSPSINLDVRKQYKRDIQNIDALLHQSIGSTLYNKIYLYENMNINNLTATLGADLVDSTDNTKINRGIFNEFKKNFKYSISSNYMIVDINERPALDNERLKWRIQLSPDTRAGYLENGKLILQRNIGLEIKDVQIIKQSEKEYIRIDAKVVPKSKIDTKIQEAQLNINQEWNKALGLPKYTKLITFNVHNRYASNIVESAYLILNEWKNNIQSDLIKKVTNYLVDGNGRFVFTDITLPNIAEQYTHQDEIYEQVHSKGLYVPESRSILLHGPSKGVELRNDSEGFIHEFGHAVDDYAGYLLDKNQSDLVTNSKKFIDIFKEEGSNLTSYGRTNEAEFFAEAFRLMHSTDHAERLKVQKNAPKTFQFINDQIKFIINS

Q: Which inhibition does the source give for `O=C(CN1CCN(c2ccccc2O)CC1)NC(=O)NCc1ccccc1` here?
A: The inhibition was -1.7%.

Q: With `CC(=O)OCCN(CCCn1c(-c2ccncc2)nc2ccccc21)c1nc(-c2ccc(C)cc2)cs1` as the compound, how does the inhibition read?
A: The inhibition was 0.3%.

Q: With `Cc1cc2ccccc2n1CCNC(=O)COc1ccc2ccccc2c1` as the compound, how does the inhibition read?
A: The inhibition was 0.2%.

Q: `COc1ccc(-c2cc3c(c4c2ccn4C)C2CCC3C2)cn1` (stereo not drawn) was tested. Which inhibition did it give?
A: Its inhibition is 26.4% (active).

Q: For `Cc1ccc(CNC(=O)c2cccc3c2C(=O)c2ccc(N4CCC(C)CC4)cc2S3(=O)=O)cc1`, which inhibition is on record?
A: The inhibition was 7.9%.

Q: `O=C(OCC(=O)c1c[nH]c2ccccc12)c1cccc(O)c1` was tested. Which inhibition did it give?
A: Its inhibition is -2.5%.

Q: With `CCOc1ncccc1C(=O)OCC(=O)c1c[nH]c2ccccc12` as the compound, how does the inhibition read?
A: Its inhibition is 10.4%.

Q: For `Cc1cc2cc(CNC(=O)c3ccc(S(=O)(=O)N4CCOCC4)cc3)ccc2[nH]1`, which inhibition is on record?
A: Its inhibition is -0.8%.
